Screening data: PubChem, The Scripps Research Institute Molecular Screening Center
proKLK7 act = proKLK7 (human) activation, primary screen | P49862 | purified proKLK7, EDANS-DABCYL substrate fluorescence; 100% is mature enzyme control, 0% vehicle | activation, % at 7 µM | actives 0.9% (n = 370,000) | AID 652039;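 active = activation above the mean of all tested compounds plus 3 SD, computed per campaign excluding outliers beyond control limits, cut at about 13% in these data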
sPLA2-III inh = Blocks human group III sPLA2 activity; Q9NZ20; QFRET BODIPY PC-A2 liposome hydrolysis, fluorescence; inhibition, % at 12.2 µM; actives 0.56% (n = 370,000);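 active = inhibition above mean plus 3 SD of compounds lying within the high and low control bounds, cut at about 19% in these data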;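 note: 0% = median of test compound wells and 100% = no enzyme DMSO wells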
PLC-gamma1 inh = blocks human PLC-gamma1 enzyme activity; P19174; purified PLC-gamma1, fluorogenic substrate, fluorescence; inhibition, % at 12.2 µM; actives 0.84% (n = 370,000); AID 720700; in the data active = inhibition above about 9.5%
ADAM17 inh = inhibits human ADAM17 | P78536 | recombinant ADAM17, EDANS/DABCYL FRET peptide cleavage | inhibition, % at 6.95 µM | actives 0.83% (n = 370,000);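 active = inhibition above the mean of compounds lying between control limits plus 3 SD, set per campaign, cut at about 8.5% in these data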;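 note: 0% = DMSO-only wells as the low control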
Target sequence (P78536 215-824 limits assumed): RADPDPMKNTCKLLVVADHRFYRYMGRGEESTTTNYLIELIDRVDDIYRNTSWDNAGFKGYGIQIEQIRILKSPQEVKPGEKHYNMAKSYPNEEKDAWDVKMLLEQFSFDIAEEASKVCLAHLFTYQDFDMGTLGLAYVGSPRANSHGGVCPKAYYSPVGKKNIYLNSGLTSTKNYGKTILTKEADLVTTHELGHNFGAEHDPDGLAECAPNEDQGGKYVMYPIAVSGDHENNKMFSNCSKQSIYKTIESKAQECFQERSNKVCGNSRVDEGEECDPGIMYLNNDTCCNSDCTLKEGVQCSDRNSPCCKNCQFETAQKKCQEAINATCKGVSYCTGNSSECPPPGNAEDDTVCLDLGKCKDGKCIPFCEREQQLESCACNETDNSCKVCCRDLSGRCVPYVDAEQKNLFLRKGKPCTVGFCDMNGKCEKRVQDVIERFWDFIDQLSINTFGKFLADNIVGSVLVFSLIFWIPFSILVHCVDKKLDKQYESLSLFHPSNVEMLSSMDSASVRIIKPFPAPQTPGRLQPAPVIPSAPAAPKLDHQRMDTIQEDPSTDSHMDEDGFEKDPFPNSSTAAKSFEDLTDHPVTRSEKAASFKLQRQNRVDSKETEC
ADAM10 inh = inhibits human ADAM10; inhibition, % at 7 µM; actives 0.62% (n = 370,000); O14672; recombinant ADAM10, EDANS/DABCYL FRET peptide cleavage, 3 h; AID 720582;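 active = inhibition above a per-campaign cutoff equal to the mean of compounds falling between control-based bounds plus 3 SD, cut at about 20% in these data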;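 note: 0% = DMSO wells while the 100% control is not disclosed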
PLC-beta3 inh = PLC-beta3 (human) inhibition, primary screen; Q01970; Purified PLC-beta3, fluorogenic substrate, fluorescence; inhibition, % at 12.2 µM; actives 0.18% (n = 370,000); in the data active = inhibition above about 11%;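 note: 0% = median of compound wells on plate and 100% = full blocker control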
ADAM10 ctr = counter-screen for ADAM17 exosite inhibitors: inhibitors of human ADAM10; shares compounds with ADAM17 inh; recombinant ADAM10, EDANS/DABCYL FRET peptide cleavage, 3 h; inhibition, % at 6.95 µM; actives 47% (n = 2,900); AID 743256;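 active = mean inhibition over the triplicate runs exceeds the activity threshold set in the earlier primary screen, cut at about 20% in these data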;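 note: 0% = DMSO wells and 100% = marimastat wells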
ADAM17 confirm = confirmation of inhibitors of human ADAM17; recombinant ADAM17, EDANS/DABCYL QFRET peptide cleavage; shares compounds with ADAM17 inh; inhibition, % at 6.95 µM; actives 65% (n = 2,900);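 active = mean inhibition across replicates above the hit cutoff set in the primary screen, cut at about 8.5% in these data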;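 note: 0% = DMSO wells and 100% = marimastat wells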
Starred values were filed as active, the others as inactive; i = inactive; · = no result shown. An excerpt weighted towards active compounds, which were near 3.4% of everything screened.

SMILES	proKLK7 act	sPLA2-III inh	PLC-gamma1 inh	ADAM17 inh	ADAM10 inh	PLC-beta3 inh	ADAM10 ctr	ADAM17 confirm
COc1ccc(Nc2nnc(SCC(=O)/C=C3/N(C)c4ccccc4C3(C)C)s2)cc1	-1	-2	1	5	5	-5	·	·
COc1cc(/C=C(\C#N)c2ccccn2)ccc1OCc1ccccc1	0	1	-9	9.4*	0	-16	9	16*
CCCNC(=O)c1cc2c(c(-c3cccc(-c4ccc(F)cc4)c3)n1)[C@H](CCO)N(S(=O)C(C)(C)C)C2 (stereo partly specified)	0	-8	3	10*	13	2	14	10*
Cc1cc2nc(/C=C/c3nc4cc(C)c(C)cc4[nH]3)[nH]c2cc1C	-2	-3	-285	-41	-101	-367	·	·
Cc1cnc(NC(=O)CSc2ccc(Cl)cc2)s1	0	-10	7	9.0*	9	10	7	7
CCOC(=O)c1c(C)[nH]c(N=Nc2cccc(C)c2)c1C	0	-25	6	9.7*	14	6	24*	14*
Cc1noc(C)c1NC(=O)Nc1ccc2c(c1)C(=O)N([C@H](C)CO)C[C@H](C)[C@H](CN(C)C(=O)NC1CCCCC1)OCCCC[C@@H](C)O2	0	-5	4	9.8*	4	2	27*	7
CC(C)C[C@H]1CN([C@@H](Cc2ccccc2)CN2CCC[C@@H]2CN2C(=O)C(=O)NC[C@@H]2Cc2ccc(O)cc2)C(=O)C(=O)N1CC1CCCCCC1	0	0	2	-3	-14	0	·	·
CCOc1ccc(N=Nc2c(=O)[nH]n3c(=O)cc(C)[nH]c23)cc1	0	8	4	10*	13	4	15	12*
c1ccc(Oc2ccc(-c3ccnc4nc(N5CCOCC5)nn34)cc2)cc1	-89	1	i	-167	-452	i	·	·
CC[C@@]1(C(=O)OC)N[C@H](CN(C)S(=O)(=O)c2ccc(-c3ccccc3)cc2)[C@@H]2C(=O)N(C)C(=O)[C@@H]21	0	-8	2	13*	7	4	12	6
C/C(CC(=O)Nc1ccc(OCc2ccccc2)cc1)=N\NC(=O)C(=O)Nc1cccc(C)c1	0	-29	0	11*	12	9	1	3
C=CCN1C(=O)[C@@H](CC(=O)NCCCC)[C@]2(C(=O)OC)CCCCC=C12	0	-2	2	1	2	-2	·	·
O=S(=O)(Nc1cc(C(F)(F)F)ccc1N1CCOCC1)c1ccccc1	0	-2	2	-4	-5	-7	·	·
COc1ccccc1N1CCN(C2CCCN(C(=O)c3ccccn3)C2)CC1 (stereo unspecified)	1	4	3	3	5	0	·	·
O=C(Cc1ccc(NC(=O)C2CCCN(C(=O)c3ccccc3)C2)cc1)Nc1ccc(C(=O)N2CCOCC2)cc1 (stereo unspecified)	0	-5	3	10*	2	5	-2	5
CCCSc1nsc(NC(=O)CCC)n1	3	-8	4	9.2*	10	1	4	3
COc1ccccc1C(=O)NC(=O)Cn1nc(C)c([N+](=O)[O-])c1C	0	-3	-5	-1	-5	-2	·	·
Cc1ccc(-n2c(SCC(=O)c3ccc(O)c(O)c3)nnc2-c2ccccc2)cc1	0	17	2	5	16	-7	·	·
CC(=O)N(/N=C1\Sc2ccccc2C1=O)c1ccc(C)cc1C	0	0	0	-1	1	-3	·	·
CCOc1ncccc1C(=O)Nc1ccc(OC)c(S(=O)(=O)N2CCOCC2)c1	-1	6	5	-5	-8	-3	·	·
CCOC(=O)Cn1c(C(=O)OCC)cc2sccc21	0	-2	5	9.2*	1	7	3	7
COc1ccc(N/N=C(\C#N)C(=N)N2CCOCC2)cc1	0	2	7	8.8*	7	-2	13	6
COc1ccc(C2CC(=O)c3c(O)cc(O)cc3O2)c(CC=C(C)C)c1OC (stereo unspecified)	2	-14	-1	14*	17	0	25*	14*
